From PubChem BioAssay
Cycloheximide cs = Cycloheximide Counterscreen for Small Molecule Inhibitors of Shiga Toxin; cell reporter, cycloheximide protein synthesis inhibition counterscreen; max response, %; 300,000 compounds, 12% hits; AID 2314, 2010; in the data active = max response mostly above about 13%, no sharp cut-off; inactive = mostly below about 14%; note: read at 38.3 µM for the half of the compounds with a filed dose; 0% is about no effect
NS1 function inh = qHTS Assay for Inhibitors of Influenza NS1 Protein Function; Potency, µM (doses to about 46.1 µM), for the others: at the highest dose activity, positive = more growth; 270,000 compounds, 0.4% hits; AID 2326, 2010; calls by dose curve; note: potency is the fitted concentration of half-maximal effect; actives are rising curves; nearly all actives have a fitted effect of over 50% in size
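Recovery from NS1-induced slow growth read by OD600 in budding yeast switched to galactose assay medium (pH 6.0, -URA) at 1:100 dilution. Compound 23 nl per well; the matching strain lacking NS1 serves as control.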
Pf growth 48h = Primary qHTS for delayed death inhibitors of the malarial parasite plastid, 48 hour incubation. P. falciparum luciferase growth in erythrocytes, 48 h. Potency, µM (doses to about 28.7 µM), for inactives: at the top dose activity change, negative = inhibition, actives largely listed as inhibitors. 310,000 compounds, 5.9% hits. AID 504832, 2011; note: potency is the fitted concentration of half-maximal effect; % is set by controls: 0 for no effect and ±100 for the full control effect
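Compounds are pin-transferred into medium, infected erythrocytes (2% hematocrit, 0.1% parasitemia final) are added, and plates sit one parasite generation at 37 C in 5% CO2. Detection reagent is then added and luminescence measured.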
Shiga toxin inh = A qHTS for Small Molecule Inhibitors of Shiga Toxin; Vero cells, Shiga toxin protein synthesis inhibition reporter; inhibition, % at 38.7 µM; 290,000 compounds, 9.2% hits; in the data active = inhibition mostly above about 28%, no sharp cut-off; inactive = mostly below about 43%; note: 0% is about no effect
Pf growth 96h = Primary qHTS for delayed death inhibitors of the malarial parasite plastid, 96 hour incubation. 320,000 compounds, 6.9% hits. Potency, µM (highest dose often 28.7 µM), for the others: top-dose activity change, negative = inhibition, actives largely listed as inhibitors. P. falciparum luciferase reporter growth, 96 h; note: potency is the fitted concentration of half-maximal effect; % is set by controls: 0 for no effect and ±100 for the full control effect
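P. falciparum expressing integrated firefly luciferase, in erythrocytes at 2% hematocrit, 0.05% parasitemia, incubated with compounds 96 h at 37 C, 5% CO2. Growth inhibition read as loss of luminescence; two-generation exposure targets delayed-death apicoplast inhibitors.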
The depositor's hits bear a star; ? = inconclusive; . = no result given; + = active, no number; [ ] = dose if it differs, or a comment. An excerpt weighted towards active compounds, which were near 21% of everything screened. Unless noted, calls come from the whole dose curve; as a rule, active = well fitted inhibition curve with a large enough effect; inconclusive = small, poorly fitted or top-dose-only effect, or another doubt; inactive = no such curve, though single readings can be large or run the other way.

SMILES	Cycloheximide cs	NS1 function inh	Pf growth 48h	Shiga toxin inh	Pf growth 96h
CCOC(=O)C(=O)Nc1nc(-c2ccccc2)c(-c2ccccc2)o1	-2.7	-11.9%	-3.6%	-2.4	71.7%
O=C(N/N=C/c1ccnc2ccccc12)c1ccccc1O	26.8*	-10.2%	?	32.5	?
COc1cc2cc(CN(Cc3nnnn3C3CCCC3)C3CCCC3)c(=O)[nH]c2cc1OC	-2.6	-14.2%	6.2%	-4.4	-32.2%
CSc1cccc(NC(=S)NC(=O)CCc2ccccc2)c1	23.0*	-10.0%	-1.2%	22.3	67.4%
O=[N+]([O-])c1nn(-c2ccc3c(c2)OCCO3)n(O)c1=NCCC1=CCCCC1	24.7*	-3.6%	-11.7%	49.5	?
CCOC(=O)C1(CC2CCCCO2)CCN(Cc2ccc(OC)cc2F)CC1 (stereo unspecified)	-2.2	5.0%	-6.4%	12.0	-3.1%
CCCn1c(SC(C)C(=O)NCC2CCCO2)nc2sc3c(c2c1=O)CCC3 (stereo unspecified)	.	.	13.1µM*	.	?
O=C(NCCc1ccccc1)c1cc(-c2ccc3c(c2)OCO3)on1	-2.6	-6.3%	31.0%	-0.2	?
O=C(COC(=O)c1cccc(Br)c1)NCCNC(=O)COC(=O)c1cccc(Br)c1	-2.7	-5.4%	0.465µM*	-14.5	0.415µM*
C/C(=N\NC(=O)CNc1cccc(Cl)c1C)C1CC1	-6.3	6.1%	2.8%	-3.5	-3.0%
CCC(C)(C)NC(=O)C(c1ccc(F)cc1)N(Cc1cccs1)C(=O)c1cnccn1 (stereo unspecified)	-1.4	-1.5%	-55.8%	6.3	?
C/C(=N\NC1=NCCN1)c1ccc(Cl)cc1	0.7	-6.0%	?	13.8	2.33µM*
O=C(Nc1cccc(NC(=O)c2ccc(-c3ccc(Br)cc3)o2)c1)c1ccco1	38.3*	21.8%	9.28µM*	92.1*	?
Nc1sccc1C(=O)c1ccc(Cl)cc1	23.6*	-18.7%	141.7%	23.5	?
Cc1cc(C)nc(SCC(=O)c2c(N)n(C)c(=O)n(C)c2=O)n1	-3.3	2.5%	25.0%	-12.8	.
Cc1ccc(C23CC4CC(CC(C(=O)N5CCN(C)CC5)(C4)C2)C3)cc1	-0.7	-3.7%	?	-2.3	?
COc1ccc(-c2nnc(N(C)C(=O)c3cccnc3)s2)cc1	26.5*	-57.3%	47.5%	46.5	.
COc1ccc(Cl)cc1NC(=O)C(C)Sc1n[nH]c(N)n1 (stereo unspecified)	-4.5	6.4%	0.6%	-12.4	-13.8%
CSc1ccccc1NC(=O)CSc1nnc(CNC(=O)c2ccccc2F)n1C	-4.1	-13.2%	0.4%	-13.2	3.5%
CC(C)(C)OC(=O)[C@H](Cc1ccccc1)NC(=O)c1nc[nH]c1C(=O)NC1CCN(C(=O)OC(C)(C)C)CC1	3.6	12.5%	4.65µM*	-13.8	3.29µM*
CC(NC(=O)c1ccccc1)c1nc2ccccc2n1Cc1ccccc1F (stereo unspecified)	7.3	-2.5%	?	-4.6	-19.8%
CCN(c1ccccc1)S(=O)(=O)c1ccc(NC(=S)NC(=O)c2cccs2)cc1	16.8	22.4%	?	30.3*	?
NC(=O)c1ccc(Cc2ncc(C(F)(F)F)cc2Cl)s1	-0.8	5.5%	-22.3%	6.0	5.22µM*
Nc1ccc2c(c1)OCCOCCOCCOCCOCCO2	18.0	.	188.2%	-9.9	5.86µM*
CCCCN1C(=O)CC(C(=O)O)C1c1ccc(OC)cc1 (stereo unspecified)	-0.1	6.0%	.	-10.4	30.0%
SMILES	Cycloheximide cs	NS1 function inh	Pf growth 48h	Shiga toxin inh	Pf growth 96h
COc1cc(C=C2C(=O)NC(=O)NC2=O)ccc1OCc1ccc([N+](=O)[O-])cc1	59.2*	.	24.9%	101.7*	-3.2%
Cc1cc2oc(=O)cc(CN(C)Cc3ccccc3Cl)c2cc1C	-2.2	-6.0%	?	14.9	-14.1%
O=C(c1cn(CC2CCCCC2)nn1)N1CCN(c2ccc(F)cc2)CC1	30.2*	-21.8%	4.2%	48.8*	15.0%
Cc1ccc(S(=O)(=O)NNC(=S)NCCc2ccccc2)cc1	-1.7	-2.7%	0.0%	1.5	69.9%
O=C(/C=C/c1ccco1)N(Cc1ccccc1F)C1CCS(=O)(=O)C1 (stereo unspecified)	-1.5	5.9%	-1.5%	-8.5	?
COc1cc(/C=N/n2c(C)nc3ccccc3c2=O)ccc1O	15.8	6.3%	-14.1%	5.8	6.8%
C=CCSc1nnc2c(n1)OC(c1cccnc1)N(C(C)=O)c1ccccc1-2 (stereo unspecified)	1.7	-3.9%	-3.0%	-30.8	?
COc1cc2ncnc(NCc3cccc(Cl)c3)c2cc1OC	-2.8	?	?	-5.1	?
Cc1cccc(C(=O)NN/C=C/C(=O)c2ccccc2)c1	31.4*	26.1%	-15.3%	56.2*	109.9%
Cc1cccc(NC(=O)C[n+]2ccccc2)c1	-2.0	-3.6%	52.0%	.	?
COC(=O)NNC(=O)C12CC3CC(CC(C3)C1)C2	5.5	10.2%	3.4%	8.8	4.15µM*
O=C(COc1ccc(S(=O)(=O)NC2CCCCC2)cc1Cl)N1CCN(c2ccccc2)CC1	0.8	7.0%	.	-4.6	?
COCCCn1c(SC(C)C(=O)NC2CC2)nc2ccccc2c1=O (stereo unspecified)	.	.	-1.9%	.	?
COc1ccc(OC)c(COC(=O)c2cc([N+](=O)[O-])ccc2N2CCOCC2)c1	.	.	4.65µM*	.	2.94µM*
CCn1c(COc2ccc3c(c2)CCCC3)nnc1SCC(=O)Nc1nccs1	1.1	-3.7%	-5.8%	4.9	16.2%
CCSc1nnc(-c2c[nH]c3ccccc23)o1	43.7*	-36.6%	48.6%	87.9*	-26.9%
CN(C)c1nc(-c2ccc([N+](=O)[O-])cc2)cs1	21.4*	-6.7%	123.8%	77.9	.
Clc1ccc(SCc2cn3cccnc3n2)cc1	26.6*	-50.1%	65.4%	96.9*	64.7%
COCC(=O)Nc1nc(-c2ccccc2)ns1	34.7*	-6.7%	109.5%	41.0	.
C[N+]1([O-])[C@@H]2Cc3cc4c(cc3[C@@H]1Cc1cc3c(cc12)OCO3)OCO4 (stereo partly specified)	-6.0	4.7%	54.1%	-4.2	57.6%
c1ccc(C2=NNC(c3ccccn3)=NN2)nc1	33.1*	-30.7%	-51.3%[0.00184 µM]	70.5*	?
Cc1nc2ccc(NC(=O)c3cccc(S(=O)(=O)N(C)c4ccccc4)c3)cc2s1	-3.4	4.0%	?	-3.2	8.28µM*
Cc1c(C(=O)Oc2ccc(-c3cnc4ccccc4n3)cc2)cccc1[N+](=O)[O-]	37.3*	-9.7%	73.4%	94.9*	219.8%
NC(=NC(=O)c1ccc(Cl)cc1)N1N=CCC1c1ccccc1 (stereo unspecified)	1.4	11.2%	?	-4.3	?
c1cc(CSc2ncnc3nc[nH]c23)ccn1	.	-2.8%	.	.	.
N#C/C(=C\c1ccc(OCc2ccc(Br)cc2)cc1)C(=O)Nc1cccc(C(=O)O)c1	22.7*	-64.7%	13.0%	94.9*	80.7%
O=C(Nc1ccc(Cl)cc1)c1ccc(-c2ccccn2)s1	41.9*	5.0%	133.6%	71.6*	11.1%
OC(CN1CCN(Cc2ccccc2)CC1)Cn1c2ccccc2c2ccccc21 (stereo unspecified)	-3.4	-10.5%	2.62µM*	-10.6	11.1%
Cc1ccc(-n2c(=S)[nH]c3c(oc4ccccc43)c2=O)cc1	39.6*	21.9%	32.7%	69.2*	28.2%
O=c1[nH]c(-c2cccnc2)nc2ccccc12	-1.5	3.8%	3.1%	-11.5	.
